Outcome and AC50 data for eight compounds are collected here from PubChem BioAssay (EPA / NIEHS).

Experiment [1] concerns the target Peroxisome proliferator-activated receptor gamma (Homo sapiens) (UniProt P37231). Kind of experiment: NVS_NR_hPPARg: NovaScreen (NVS) Nuclear Receptor Binding Assay for human Peroxisome Proliferator-activated Receptor gamma (PPARg) (AID 2283370). The method in brief:
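Fluorescence polarization measures competitive binding to extracted PPARg in a cell-free format. Reading is taken at 2 h; activity is signal loss relative to DMSO. Screening at 25 uM in duplicate preceded confirmatory dose series.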

The target in experiment [2] is Estrogen receptor (Homo sapiens) (UniProt P03372). Kind of experiment: OT_ERa_GFPERaERE_0480: Odyssey Thera (OT) 8-hour HeLa Transcription Induction Assay for Estrogen Receptor (AID 2283381; active = hit-call score of the fitted dose curve at least 0.9, where 1 is the maximum; inactive = score below 0.9). The method in brief:
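GFP-ERE reporter, HeLa, 8 h exposure. Readout: fluorescence microscopy, high-content image analysis. Fit direction positive vs DMSO negative control.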

Experiment [3] has the same target. The experiment is described as follows: OT_ERa_GFPERaERE_0120: Odyssey Thera (OT) 2-hour HeLa Transcription Induction Assay for Estrogen Receptor (AID 2283382). The gist of the method: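 Fluorescence microscopy read-out: inducible fluorescent protein reporter in HeLa cells, imaged 2 h post-dose. Signal increase over DMSO negative control fitted as single primary endpoint via high content image analysis.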

Experiment [4] addresses Bile acid receptor (Homo sapiens) (UniProt Q96RI1). The experiment is described as follows: OT_FXR_FXRSRC1_0480: Odyssey Thera (OT) 8-hour HEK293T Protein-Complementation Assay for Farnesoid X receptor/SRC-1 Co-activator (AID 2283383). The gist of the method:
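Fluorescence intensity read-out, 8 h post-dose, HEK293T protein-fragment complementation; FXR bait and SRC-1 prey each linked to reporter fragments. Activity scored as signal increase over DMSO negative control.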

Experiment [5] has the same target. Kind of experiment: OT_FXR_FXRSRC1_1440: Odyssey Thera (OT) 24-hour HEK293T Protein-Complementation Assay for Farnesoid X receptor/SRC-1 Co-activator (AID 2283384). The method in brief: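 Fluorescence readout, 24 h post-dose, HEK293T; FXR and SRC-1 fused to complementary reporter fragments, association reconstitutes signal. Positive-direction fit vs DMSO baseline.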

For experiment [6], the target named is Retinoic acid receptor RXR-alpha (Homo sapiens) (UniProt P19793). The experiment is described as follows: OT_NURR1_NURR1RXRa_0480: Odyssey Thera (OT) 8-hour HEK293T Protein Complementation Assay for Nurr1/retinoid X receptor (RXR) (AID 2283385). The method in brief: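 Read-out: fluorescence from protein-fragment complementation between Nurr1 and RXRα in human HEK293T cells, 8 h after dosing. DMSO served as negative control; increased signal counted as activity.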

Experiment [7] addresses Peroxisome proliferator-activated receptor gamma (Homo sapiens) (UniProt P37231). Kind of experiment: OT_PPARg_PPARgSRC1_0480: Odyssey Thera (OT) 8-hour Protein-Complementation Assay for Peroxisome Proliferator-activated Receptor Gamma / SRC-1 Co-activator (AID 2283387).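 Also: nuclear to cytoplasmic split Venus YFP fluorescence ratio reporting PPARg SRC-1 interaction.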 The method in brief: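 HEK293T transiently transfected with PPARg and SRC-1 fused to Venus YFP fragments, compounds 8 h at 37C. Fixed, Draq5-stained cells imaged; nuclear/cytoplasmic 488 nm fluorescence ratio over at least 350 cells per image; gain fitted versus DMSO.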

Experiment [8] has the same target. The experiment is described as follows: OT_PPARg_PPARgSRC1_1440: Odyssey Thera (OT) 24-hour Protein-Complementation Assay for Peroxisome Proliferator-activated Receptor Gamma/ SRC-1 Co-activator (AID 2283388). The gist of the method:
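Transient HEK293T, YFP fragments 1-158/159-239 (mutant IFP1/IFP2) fused to PPARg/SRC-1; 24 h dosing; fix 4% formaldehyde, Draq5; Opera imaging 488/635 nm; N/C ratio, gain vs DMSO.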

Experiment [9] in a line: CEETOX_H295R_11DCORT: CeeTox H295R High-throughput Steroidogenesis Assay for 11-Deoxycortisol (11DCORT) (AID 2283432; active = hit-call score of the fitted dose curve at least 0.9, where 1 is the maximum; inactive = score below 0.9;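 as to AC50: 11-deoxycortisol secreted into the medium measured by LC-MS/MS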). Conditions: actives raise or lower the signal. The gist of the method:
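H295R cells prestimulated 48 h with 10 uM forskolin, then exposed 48 h to chemical in 0.1% DMSO. 11-Deoxycortisol in medium quantified by HPLC-MS/MS after MTBE extraction; bidirectional fit versus DMSO. MTT viability read in same wells.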

The nature of experiment [10]: CEETOX_H295R_OHPREG: CeeTox H295R High-throughput Steroidogenesis Assay for OH-Pregnenolone (OHPREG) (AID 2283434; active = hit-call score of the fitted dose curve at least 0.9, where 1 is the maximum; inactive = score below 0.9). Conditions: actives raise or lower the signal. The method in brief:
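Secreted 17alpha-hydroxypregnenolone measured by HPLC-MS/MS after liquid-liquid extraction. Human adrenal H295R cells received 48 h forskolin (10 uM) stimulation before 48 h chemical exposure at 0.1% final DMSO; MTT viability in same wells; bidirectional fit against DMSO.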

The nature of experiment [11]: CEETOX_H295R_OHPROG: CeeTox H295R High-throughput Steroidogenesis Assay for OH-Progesterone (OHPROG) (AID 2283435; active = hit-call score of the fitted dose curve at least 0.9, where 1 is the maximum; inactive = score below 0.9;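 as to AC50: 17alpha-hydroxyprogesterone secreted into medium measured by HPLC-MS/MS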). Conditions: actives raise or lower the signal. The gist of the method:
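HPLC-MS/MS quantification of 17alpha-hydroxyprogesterone secreted by H295R cells after 48 h chemical exposure, following 48 h 10 uM forskolin prestimulation. Gain or loss of signal fitted relative to DMSO. Viability checked by MTT in the same wells.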

Experiment [12] addresses Estrogen receptor beta (Homo sapiens) (UniProt Q92731). Kind of experiment: OT_ER_ERbERb_1440: Odyssey Thera (OT) 24-hour HEK293T Protein-Complementation Assay for Estrogen Receptor-beta/-beta Homodimer (AID 2283380).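 Also: fluorescence gain from ER beta LBD homodimer complementation read by laser scanning cytometry; scored as signal increase over DMSO baseline for both agonists and antagonists.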 The method in brief:
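Fluorescence increase, nuclear for agonists or whole-cell for antagonists, relative to DMSO vehicle, quantified by laser scanning cytometer after fixation and Draq5 staining. Readout from 24 h treatment of HEK293T cells carrying complementation-paired ER beta LBD (aa 310-547).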

Experiment [13] has as its target Retinoic acid receptor RXR-alpha (Homo sapiens) (UniProt P19793). Kind of experiment: OT_NURR1_NURR1RXRa_1440: Odyssey Thera (OT) 24-hour HEK293T Protein Complementation Assay for Nurr1/retinoid X receptor (RXR) (AID 2283386). The method in brief: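 Fluorescence PCA read-out; HEK293T; 24 h post-dose; bait/prey fused to reporter fragments; gain-of-signal fit vs DMSO negative control.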

For experiment [14], the target named is Agonist Androgen Response Element (ARE), AR (gene 367) (UniProt P10275). The experiment is described as follows: OT_AR_ARELUC_AG_1440: Odyssey Thera (OT) 24-hour CHO-K1 Luciferase Assay for Agonist Androgen Response Element (ARE) (AID 2283379). The method in brief: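 Readout: luciferase bioluminescence from CHO-K1 ARE-luc cells, measured 24 h post-dosing; agonism = increased mean luminescence vs DMSO controls, fitted in positive direction.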

Experiment [15] concerns rat Norepinephrine Transporter (NET), gene 83511. Kind of experiment: NVS_TR_rNET: NovaScreen (NVS) Transporter Assay for rat Norepinephrine Transporter (NET) (AID 2283373). The gist of the method:
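Competitive radioligand displacement at the rat NET using forebrain membrane preparations, 1 h incubation, filter-based scintillation readout. Primary testing in duplicate at a single 25 uM concentration; confirmed actives retested across concentrations.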

The target in experiment [16] is human Dopamine Transporter (DAT), SLC6A3 (gene 6531) (UniProt Q01959). The experiment is described as follows: NVS_TR_hDAT: NovaScreen (NVS) Transporter Assay for human Dopamine Transporter (DAT) (AID 2283374).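 Also: activity means loss of bound radioligand signal relative to DMSO.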 The gist of the method: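 Duplicate single-point screening at 25 uM preceded concentration-series follow-up of actives. Binding was measured by competitive displacement of a radioligand from DAT protein, filter-counted by scintillation 1 h after dosing. Decrease relative to DMSO taken as activity.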

Experiment [17] deals with rat Serotonin Transporter (SERT), Slc6a4 (gene 25553) (UniProt P31652). The experiment is described as follows: NVS_TR_rSERT: NovaScreen (NVS) Transporter Assay for rat Serotonin Transporter (SERT) (AID 2283375). The method in brief: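 Steps: rat forebrain membranes dosed with chemical (25 uM duplicate primary; concentration series for actives); 1 h incubation; labelled ligand bound, filtered, counted by scintillation. Activity scored as signal loss vs DMSO.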

Experiment [18] addresses human Norepinephrine Transporter (NET), SLC6A2 (gene 6530) (UniProt P23975). Kind of experiment: NVS_TR_hNET: NovaScreen (NVS) Transporter Assay for human Norepinephrine Transporter (NET) (AID 2283377).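 Also: cell-free membrane protein extracted from CHO cells expressing human NET; displacement of radioligand from human NET seen as loss of scintillation signal.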 The method in brief:
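Single-concentration duplicate screen at 25 uM, then concentration-response for actives; displacement of specific radioligand from human NET in CHO membrane extracts, filter-based scintillation detection at 1 h relative to DMSO.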

The target in experiment [19] is mouse Estrogen Receptor alpha (Era), Esr1 (gene 13982) (UniProt P19785). The experiment is described as follows: NVS_NR_mERa: NovaScreen (NVS) Nuclear Receptor Binding Assay for mouse Estrogen Receptor alpha (Era) (AID 2283378).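 Also: hit means loss of bound radioligand signal relative to DMSO.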 The method in brief:
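Test chemicals competed against a specific radioligand for binding to cell-free mouse Era. Duplicate wells at 25 uM were read 18 hours later by filter-based radiodetection, with loss of signal against DMSO scored as activity.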

The target of experiment [20] is human Serotonin Transporter (SERT), SLC6A4 (gene 6532) (UniProt P31645). The experiment is described as follows: NVS_TR_hSERT: NovaScreen (NVS) Transporter Assay for human Serotonin Transporter (SERT) (AID 2283372). The method in brief: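 Human platelet membrane preparation; displacement of radioligand from serotonin transporter measured after 1 h by filtration and scintillation counting. Single 25 uM duplicate screen, then concentration series for actives, with DMSO as negative baseline.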

The AC50 is the concentration giving half of the maximal activity seen.

Several values for one entry are separate records, joined by “and”; a condition that tells them apart may be missing. Equal entries are not always repeated. Inconclusive results are not listed. Where a structure was tested more than once in an assay, its records may differ in their call. Activity calls are given as the source filed them. The calls were made as follows, unless noted: active = hit-call score of the fitted dose curve at least 0.9, where 1 is the maximum; inconclusive = response in the unintended direction; inactive = score below 0.9.

human Dopamine Transporter (DAT), SLC6A3 (gene 6531), sequence (Q01959 whole entry, looked up): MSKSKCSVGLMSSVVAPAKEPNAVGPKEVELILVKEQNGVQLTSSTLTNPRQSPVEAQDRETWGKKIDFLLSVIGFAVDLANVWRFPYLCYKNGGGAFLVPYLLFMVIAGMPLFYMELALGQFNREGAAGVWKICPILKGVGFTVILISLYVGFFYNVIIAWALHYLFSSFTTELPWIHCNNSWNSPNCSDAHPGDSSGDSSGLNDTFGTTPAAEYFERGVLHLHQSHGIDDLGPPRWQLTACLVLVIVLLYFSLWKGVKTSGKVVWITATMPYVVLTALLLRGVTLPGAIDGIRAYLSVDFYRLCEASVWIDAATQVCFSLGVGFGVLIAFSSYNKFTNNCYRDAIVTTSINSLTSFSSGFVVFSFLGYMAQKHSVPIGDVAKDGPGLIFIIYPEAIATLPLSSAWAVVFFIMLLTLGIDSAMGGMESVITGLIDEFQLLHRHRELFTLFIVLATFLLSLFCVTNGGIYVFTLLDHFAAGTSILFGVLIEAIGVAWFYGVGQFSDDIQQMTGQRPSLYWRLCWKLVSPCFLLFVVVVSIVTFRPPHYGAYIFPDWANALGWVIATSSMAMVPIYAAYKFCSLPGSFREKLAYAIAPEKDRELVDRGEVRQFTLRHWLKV
Retinoic acid receptor RXR-alpha (Homo sapiens), sequence (P19793 whole entry, looked up, the tested form may be a part): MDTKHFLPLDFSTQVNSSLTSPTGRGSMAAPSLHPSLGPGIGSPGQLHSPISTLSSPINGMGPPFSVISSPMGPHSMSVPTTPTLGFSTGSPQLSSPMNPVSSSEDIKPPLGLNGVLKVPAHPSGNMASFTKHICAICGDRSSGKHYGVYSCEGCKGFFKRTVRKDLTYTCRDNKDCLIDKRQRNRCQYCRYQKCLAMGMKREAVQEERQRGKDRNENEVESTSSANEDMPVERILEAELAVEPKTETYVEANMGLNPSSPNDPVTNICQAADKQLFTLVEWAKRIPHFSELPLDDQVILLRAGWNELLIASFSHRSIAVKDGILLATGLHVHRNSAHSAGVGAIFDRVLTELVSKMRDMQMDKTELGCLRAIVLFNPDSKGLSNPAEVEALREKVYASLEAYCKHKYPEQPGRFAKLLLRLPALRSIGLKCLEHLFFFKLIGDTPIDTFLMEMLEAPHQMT
Bile acid receptor (Homo sapiens), sequence (Q96RI1 whole entry, looked up, the tested form may be a part): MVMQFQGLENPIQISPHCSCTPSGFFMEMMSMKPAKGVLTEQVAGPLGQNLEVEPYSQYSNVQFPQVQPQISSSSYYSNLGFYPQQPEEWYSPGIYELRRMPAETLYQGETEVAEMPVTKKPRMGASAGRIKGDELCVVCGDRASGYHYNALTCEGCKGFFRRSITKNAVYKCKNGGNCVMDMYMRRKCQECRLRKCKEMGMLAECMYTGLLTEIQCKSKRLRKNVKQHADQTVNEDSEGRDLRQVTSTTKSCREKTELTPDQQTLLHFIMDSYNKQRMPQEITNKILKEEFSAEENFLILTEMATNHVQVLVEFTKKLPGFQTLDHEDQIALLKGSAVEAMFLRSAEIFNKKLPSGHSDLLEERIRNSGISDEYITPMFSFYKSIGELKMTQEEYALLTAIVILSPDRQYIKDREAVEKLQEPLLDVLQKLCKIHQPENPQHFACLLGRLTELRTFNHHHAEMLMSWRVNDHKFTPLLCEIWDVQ
Peroxisome proliferator-activated receptor gamma (Homo sapiens), sequence (P37231 whole entry, looked up, the tested form may be a part): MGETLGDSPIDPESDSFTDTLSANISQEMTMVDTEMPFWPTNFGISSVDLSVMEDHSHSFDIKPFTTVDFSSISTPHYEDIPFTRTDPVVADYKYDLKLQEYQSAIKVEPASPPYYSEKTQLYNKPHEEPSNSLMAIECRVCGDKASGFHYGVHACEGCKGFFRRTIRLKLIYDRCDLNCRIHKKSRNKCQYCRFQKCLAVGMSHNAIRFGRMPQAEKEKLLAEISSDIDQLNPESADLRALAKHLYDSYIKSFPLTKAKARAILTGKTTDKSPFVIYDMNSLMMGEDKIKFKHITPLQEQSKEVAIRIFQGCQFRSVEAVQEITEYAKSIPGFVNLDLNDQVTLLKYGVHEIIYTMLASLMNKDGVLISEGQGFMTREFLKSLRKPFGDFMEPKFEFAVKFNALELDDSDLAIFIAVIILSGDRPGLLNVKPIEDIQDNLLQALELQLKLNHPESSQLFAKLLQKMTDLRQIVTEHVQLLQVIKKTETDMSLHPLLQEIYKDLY
mouse Estrogen Receptor alpha (Era), Esr1 (gene 13982), sequence (P19785 whole entry, looked up): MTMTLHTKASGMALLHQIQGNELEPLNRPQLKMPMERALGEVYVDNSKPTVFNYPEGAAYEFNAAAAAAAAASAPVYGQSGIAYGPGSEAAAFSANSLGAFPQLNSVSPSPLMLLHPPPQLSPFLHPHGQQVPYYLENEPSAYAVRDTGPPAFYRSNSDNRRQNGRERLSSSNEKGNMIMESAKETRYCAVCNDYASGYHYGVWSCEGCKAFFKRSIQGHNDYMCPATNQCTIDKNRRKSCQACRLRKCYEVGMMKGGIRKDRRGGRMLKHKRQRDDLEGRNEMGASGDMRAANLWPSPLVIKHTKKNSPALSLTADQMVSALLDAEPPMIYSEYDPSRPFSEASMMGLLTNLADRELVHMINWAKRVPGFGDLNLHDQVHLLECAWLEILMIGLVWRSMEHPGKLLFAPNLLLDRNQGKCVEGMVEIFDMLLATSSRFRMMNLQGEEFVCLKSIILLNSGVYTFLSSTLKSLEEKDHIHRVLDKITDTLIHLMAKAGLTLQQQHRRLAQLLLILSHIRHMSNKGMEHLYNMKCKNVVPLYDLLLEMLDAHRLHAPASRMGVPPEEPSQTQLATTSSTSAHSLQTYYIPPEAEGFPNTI
Estrogen receptor beta (Homo sapiens), sequence (Q92731 whole entry, looked up, the tested form may be a part): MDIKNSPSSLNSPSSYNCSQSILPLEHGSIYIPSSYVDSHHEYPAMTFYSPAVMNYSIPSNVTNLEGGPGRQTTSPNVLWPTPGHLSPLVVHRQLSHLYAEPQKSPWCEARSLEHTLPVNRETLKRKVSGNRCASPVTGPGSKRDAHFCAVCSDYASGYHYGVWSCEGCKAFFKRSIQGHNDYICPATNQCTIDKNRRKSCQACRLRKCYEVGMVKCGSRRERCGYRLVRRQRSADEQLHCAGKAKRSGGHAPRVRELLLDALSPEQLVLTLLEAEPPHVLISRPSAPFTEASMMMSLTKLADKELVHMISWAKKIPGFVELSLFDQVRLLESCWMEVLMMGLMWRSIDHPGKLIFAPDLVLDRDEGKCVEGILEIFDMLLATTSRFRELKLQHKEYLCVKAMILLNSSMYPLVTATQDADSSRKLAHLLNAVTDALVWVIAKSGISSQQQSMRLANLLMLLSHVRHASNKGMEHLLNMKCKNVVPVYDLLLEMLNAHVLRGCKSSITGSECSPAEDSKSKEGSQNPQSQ
Estrogen receptor (Homo sapiens), sequence (P03372 whole entry, looked up): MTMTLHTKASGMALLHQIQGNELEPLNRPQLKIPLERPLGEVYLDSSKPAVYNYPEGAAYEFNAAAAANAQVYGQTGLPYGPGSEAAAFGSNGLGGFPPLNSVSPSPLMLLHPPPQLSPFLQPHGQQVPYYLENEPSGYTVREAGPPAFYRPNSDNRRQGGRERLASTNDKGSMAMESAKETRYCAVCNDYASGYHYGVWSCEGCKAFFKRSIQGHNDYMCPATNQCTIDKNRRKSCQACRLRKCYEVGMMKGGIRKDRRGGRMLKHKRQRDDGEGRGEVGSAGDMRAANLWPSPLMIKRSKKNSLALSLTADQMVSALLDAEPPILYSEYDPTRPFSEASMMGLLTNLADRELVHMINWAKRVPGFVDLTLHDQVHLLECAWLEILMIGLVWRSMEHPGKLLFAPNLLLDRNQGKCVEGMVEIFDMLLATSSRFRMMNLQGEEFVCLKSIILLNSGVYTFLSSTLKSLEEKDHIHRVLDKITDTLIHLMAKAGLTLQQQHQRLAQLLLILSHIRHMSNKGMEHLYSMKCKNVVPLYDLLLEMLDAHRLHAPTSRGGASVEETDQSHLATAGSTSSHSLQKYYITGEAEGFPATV
rat Serotonin Transporter (SERT), Slc6a4 (gene 25553), sequence (P31652 whole entry, looked up): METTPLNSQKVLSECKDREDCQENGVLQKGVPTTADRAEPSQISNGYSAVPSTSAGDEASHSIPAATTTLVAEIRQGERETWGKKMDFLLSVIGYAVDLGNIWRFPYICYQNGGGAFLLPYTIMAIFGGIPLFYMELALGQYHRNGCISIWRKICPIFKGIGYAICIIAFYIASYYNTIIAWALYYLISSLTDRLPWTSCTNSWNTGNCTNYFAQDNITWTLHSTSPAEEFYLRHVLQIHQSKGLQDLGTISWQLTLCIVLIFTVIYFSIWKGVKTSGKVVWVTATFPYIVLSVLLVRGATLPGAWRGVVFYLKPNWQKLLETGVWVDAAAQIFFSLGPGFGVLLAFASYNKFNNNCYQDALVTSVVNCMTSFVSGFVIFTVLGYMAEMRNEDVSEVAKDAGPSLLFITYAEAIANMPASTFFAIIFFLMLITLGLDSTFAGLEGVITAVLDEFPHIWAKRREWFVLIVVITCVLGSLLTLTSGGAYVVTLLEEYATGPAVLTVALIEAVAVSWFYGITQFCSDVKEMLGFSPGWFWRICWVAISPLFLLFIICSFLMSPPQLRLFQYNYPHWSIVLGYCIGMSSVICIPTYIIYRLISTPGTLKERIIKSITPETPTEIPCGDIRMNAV

Turning to `Cc1oc2c(NC(=O)c3c(Cl)cccc3Cl)cccc2c1C(C)(C)O`, the compound was classed as inactive in [1], in experiment [2], in experiment [3], in [4], in experiment [7] and in experiment [8]. For the same compound, the AC50 in experiment [5] was 13.5 µM (active); in experiment [6] it was 12.6 µM (active); in experiment [9], 3.01 µM (active); in [10], 1.42 µM (active); in [11], 3.07 µM (active).

In the case of `O=C(O)c1ccccc1-n1cc(C(=O)O)c(=O)c2cc(Nc3c(F)cc(F)cc3Cl)c(Cl)cc21`, the compound was called inactive in experiment [1], in experiment [12], in experiment [2], in [3], in experiment [4] and in [5]. The outcome in experiment [6], in experiment [13], in [7] and in [8] was inactive.

On to `O=c1c(-c2ccc(O)cc2)coc2cc(O)cc(O)c12`, for which the AC50 in experiment [1] was 39.4 µM (active); in experiment [4], 12.5 µM (active) and 11.5 µM (active) and 13.4 µM (active); in experiment [5], 18.9 µM (active) and 20.5 µM (active) and 18.6 µM (active); in experiment [6], 29 µM (active) [middle of 4 runs]; in experiment [9], 11.9 µM (active); in experiment [11] it was 30.5 µM (active). Moreover, the call in [14], in experiment [4], in [5], in experiment [6], in [13] and in experiment [7] was inactive. Besides, the outcome in experiment [8] was inactive.

Regarding `Oc1ccc2ccccc2c1`, the result in [1], in experiment [13], in [7], in experiment [8], in experiment [9] and in [10] was inactive. Besides, the AC50 is 7.87 µM (active) in [15]; 10.1 µM (active) in experiment [16]; 8.73 µM (active) in [17]; 7.32 µM (active) in experiment [18]; 1.64 µM (active) in experiment [14]; 45.7 µM (active) in [12]. The half-maximal activity concentration (AC50) in experiment [11] was 13.8 µM (active).

Take `CCCCCc1ccc(N)cc1`: the compound was called inactive in experiment [1], in experiment [19], in experiment [12], in experiment [2], in [3] and in [6]. In addition, the result in [13], in [7] and in experiment [8] was inactive. In addition, the results for the AC50 in experiment [16] and in [19] were 8.47 µM (active) and 0.0459 µM (active), respectively.

As for `c1ccc2n[nH]nc2c1`, the outcome in experiment [1], in experiment [12], in experiment [6], in experiment [13], in experiment [7] and in experiment [8] was inactive.

In the case of `O=C1c2ccccc2C(=O)N1CCc1noc(-c2ccc(CN3CCCCCC3)s2)n1`, the compound was classed as inactive in [20], in experiment [2], in experiment [3], in [7], in [8] and in experiment [11]. For the same compound, the half-maximal activity concentration (AC50) in [15] is 7.26 µM (active); in experiment [17], 9.05 µM (active); in experiment [18] it was 6.14 µM (active); in [10], 4.81 µM (active).

In the case of `COc1ccc2cc(S(=O)(=O)N[C@H](CC(=O)N[C@H](Cc3ccc(CN4[C@H](C)CCC[C@@H]4C)cc3)C(=O)N(C)C(C)C)c3ccc4c(c3)OCO4)ccc2c1`, the compound was called inactive in [20], in experiment [19], in [7] and in experiment [8]. For the same compound, the AC50 in [16] is 12.1 µM (active); in experiment [2], 15.8 µM (active); in [3], 28.6 µM (active); in [4], 11.1 µM (active); in [6], 11.1 µM (active).
